Measurements reported in PubChem BioAssay (NCI).
Compounds without any hit were thinned out: in the full panel of roughly 83,000, 20% have a hit.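 How to read the values: 0–100, growth inhibition (40 = 60% inhibited); 0, no net growth; -100 to 0, cell death (-40 = 40% of starting cells died; -100 = all dead).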 Unmarked numbers belong to inactive results. Active and inactive are the calls of the source. Rule for the calls: active = growth percent below 10; inactive = the rest.

Experiments:
Assay in all cases: NCI-60 one-dose screen, 48 h (100 = growth as untreated, 0 = no growth, -100 = all killed)
Settings in all cases: 10 µM unless noted
SR leukemia = test system: SR leukemia
RPMI-8226 leukemia = test system: RPMI-8226 leukemia
OVCAR-8 ovarian = test system: OVCAR-8 ovarian
OVCAR-5 ovarian = test system: OVCAR-5 ovarian
OVCAR-4 ovarian = test system: OVCAR-4 ovarian
SK-OV-3 ovarian = test system: SK-OV-3 ovarian
IGROV1 ovarian = test system: IGROV1 ovarian
OVCAR-3 ovarian = test system: OVCAR-3 ovarian
HS 578T breast = test system: HS 578T breast
NCI/ADR-RES ovarian = test system: NCI/ADR-RES ovarian
T-47D breast = test system: T-47D breast
BT-549 breast = test system: BT-549 breast
MDA-MB-435 melanoma = test system: MDA-MB-435 melanoma
SW-620 colon = test system: SW-620 colon
MCF7 breast = test system: MCF7 breast
HCT-116 colon = test system: HCT-116 colon
HCC-2998 colon = test system: HCC-2998 colon
KM12 colon = test system: KM12 colon

Structure (SMILES) | growth (SR leukemia) | growth (RPMI-8226 leukemia) | growth (OVCAR-8 ovarian) | growth (OVCAR-5 ovarian) | growth (OVCAR-4 ovarian) | growth (SK-OV-3 ovarian) | growth (IGROV1 ovarian) | growth (OVCAR-3 ovarian) | growth (HS 578T breast) | growth (NCI/ADR-RES ovarian) | growth (T-47D breast) | growth (BT-549 breast) | growth (MDA-MB-435 melanoma) | growth (SW-620 colon) | growth (MCF7 breast) | growth (HCT-116 colon) | growth (HCC-2998 colon) | growth (KM12 colon)
C=CC(=O)Nc1ccc(Nc2nccc(-c3ccc(N4CCCC4)c(C#N)c3)n2)cc1 | -3.35% (active) | -10.3% (active) | 65.9% | 73.4% | 47.3% | 8.26% (active) | 35.9% | 14.1% | -5% (active) | 57.2% | 41.5% | 45.6% | -11.8% (active) | 3% (active) | 9.75% (active) | 24.8% | 31.5% | 14.6%
CN1CCN(c2ccc(NC(=O)c3cncnc3Nc3ccc(OCc4cccc(F)c4)c(Cl)c3)cc2)CC1 | 14.9% | 70.2% | 76.7% | 76.3% | 72.1% | 103% | 91.6% | 81.7% | 75% | 75.2% | 72.9% | 102% | -72.3% (active) | -30.5% (active) | 13.4% | 17.4% | 71.5% | 75.8%
CC(C)CCN(CCC(C)C)CC(O)c1cc2c(c3ccccc13)CCCC2 (centres undefined) | 11.8% | 49.3% | 81.6% | 71.5% | 78.2% | 76.8% | 64.2% | 85% | 80.6% | 71.8% | 59% | 103% | 98.4% | 59% | 78.5% | 50.5% | 30.1% | 64.6%
Cc1ncc(C(=O)Nc2ccc(CN3CCN(C)CC3)c(C(F)(F)F)c2)cc1C#Cc1cnc(N)c2ncccc12 | -33.9% (active) | -26.2% (active) | -24.7% (active) | 49.8% | -6.15% (active) | 0.896% (active) | 10.4% | 55.4% | 24.2% | 33.2% | 51.4% | 42.4% | -66.5% (active) | 16.6% | -58.6% (active) | -75.5% (active) | 52.1% | 7.51% (active)
CC(C)=CCNc1ncnc2c1ncn2C1OC(CO)C(O)C1O (centres undefined) | 1.23% [1 mM] (active) | -40.1% [1 mM] (active) | -40.8% [1 mM] (active) | 19.2% [1 mM] | -2.16% [1 mM] (active) | -21.5% [1 mM] (active) | 4.13% [1 mM] (active) | -69.9% [1 mM] (active) | -16.8% [1 mM] (active) | -33.2% [1 mM] (active) | -57% [1 mM] (active) | -51.7% [1 mM] (active) | 23.9% [1 mM] | -2.16% [1 mM] (active) | -60.7% [1 mM] (active) | -13.7% [1 mM] (active) | -62.5% [1 mM] (active) | 10.6% [1 mM]
O=C(Cc1ccccc1)Nc1cccc(N=Cc2ccccc2O)c1 | 117% | 113% | 98% | 114% | 102% | 106% | 111% | 93.2% | 108% | 105% | 91.8% | 115% | 97.8% | 109% | 94.4% | 108% | 106% | 98.1%
COC(=O)c1c2c(c(C)[n+]([O-])c1C)C(=O)C(NCc1cccc(Cl)c1)=CC2=O | 9.98% (active) | 26.9% | -5.76% (active) | 40.6% | -76% (active) | 81.3% | 2.76% (active) | -23.9% (active) | 79.1% | 0.849% (active) | 6% (active) | 49.3% | -68.5% (active) | 7.1% (active) | -36% (active) | 1.18% (active) | 15.3% | 17.7%
CN(C)c1ccc(-c2ccc3c(c2)c(-c2ccccc2)nc(=O)n3C)cn1 | 16.7% | 2.69% (active) | 54% | 53.2% | 74.6% | 38.6% | 49.1% | 13.1% | 41.2% | 27.2% | 22.1% | 49.1% | -11.1% (active) | 26.3% | 18% | 22.1% | 78.2% | 43.2%
O=c1nc(-c2ccccc2)c2cc(-c3ccc(C(F)(F)F)nc3)ccc2[nH]1 | 93.2% | 91.3% | 106% | 97.6% | 108% | 105% | 111% | 96% | 95.7% | 98.4% | 95.3% | 99.3% | 104% | 101% | 86.8% | 92.4% | 105% | 91.1%
C/C(=N\O)[C@@H]1CC[C@]2(CO)CC[C@]3(C)[C@H](CC[C@@H]4[C@@]5(C)CCCNC(C)(C)[C@@H]5CC[C@]43C)[C@@H]12 | 12.5% | 53.4% | 91.2% | 88.5% | 77.2% | 105% | 65.2% | 80.3% | 84.3% | 96.6% | 72.5% | 90.5% | 79.5% | 88.5% | 50.9% | 76.5% | 103% | 83.6%
Cc1ccc(S(=O)(=O)OCCCOS(=O)(=O)c2ccc(C)cc2)cc1 | 82.4% | 76.2% | 90% | 125% | 100% | 115% | 76.1% | 107% | 99.8% | 116% | 99.3% | 96.2% | 101% | 103% | 91.2% | 94.1% | 99.7% | 99.1%
COc1cccc(NCc2nnc(Nc3ccc(Cl)cc3)c3ccccc23)c1 | -24.5% (active) | -28.1% (active) | 3.02% (active) | 8.44% (active) | 17.2% | -11.9% (active) | 1.51% (active) | -53.6% (active) | 0.542% (active) | -5.42% (active) | -8.49% (active) | -12.2% (active) | -10.3% (active) | 11.9% | -1.96% (active) | -44.2% (active) | 2.79% (active) | -24.9% (active)
Oc1ccc(/C=C/c2ccc(O)cc2)cc1 | 47.7% | 12.8% | 35.7% | 135% | 12% | 99.7% | 43.9% | 47.7% | 61.3% | 20.3% | 69% | 18.7% | 52.8% | 65.4% | 33.1% | 47% |  | 45.5%
C[C@@H]1O[C@@H](O[C@@H]2C[C@H](c3ccc4c(c3O)C(=O)C3=C(C4=O)[C@@]4(O)C(=O)C[C@](C)(O)C[C@@]4(O)C=C3)O[C@H](C)[C@H]2O)CC[C@@H]1O[C@H]1C[C@@H](O)[C@H](O)[C@@H](C)O1 | 89.6% | 95.3% | 98.2% | 110% | 87.1% | 111% | 96.4% | 98.1% | 105% | 97% | 78.7% | 100% | 106% | 94.4% | 86.4% |  | 103% | 101%
COc1cc(/C=C2\CN(S(=O)(=O)c3ccccc3)C/C(=C\c3cc(CN4CCCCC4)c(O)c(OC)c3)C2=O)cc(CN2CCCCC2)c1O | -18.6% (active) | -34.9% (active) | -25% (active) | -66.6% (active) | -69.8% (active) | 108% | -51.8% (active) | -86.9% (active) | 0.476% (active) | 5.04% (active) | 89.2% | -39.9% (active) | -88.6% (active) | -74.5% (active) | -51.9% (active) | -67.4% (active) |  | -87.1% (active)
C[C@]1(O)CC(=O)[C@]2(O)C3=C(C=C[C@]2(O)C1)C(=O)c1c(O)cccc1C3=O | 10.5% | -0.202% (active) | -12.6% (active) | 38.8% | -97.9% (active) | 98.8% | 27.1% | -32.8% (active) | 71.8% | 47.2% | -45.5% (active) | 45.2% | -79.8% (active) | -55.5% (active) | -60.2% (active) | -32.1% (active) |  | 77.8%
